Compound activity as filed in PubChem BioAssay.
ER stress surv: protection against thapsigargin ER stress killing – CSM14.1 cells, ATP luminescence, primary screen | AID 1010, 2008 | relative survival (cellular ATP), % at 15 µg/mL (by protocol) | 48,000 tested, 0.33% active | CSM14.1 thapsigargin ER stress survival;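 active means survival measured by cellular ATP above 50% at 15 µg/ml in the first screen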;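 further: cell death triggered by about 15 µM thapsigargin; ATP read 24 h after thapsigargin was added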
Large screens that a line does not name were inactive. These entries were drawn from the full list.

COc1ccccc1CNC(=O)c1ccc(OC)c(OC)c1	none
COc1ccc(C2Nc3ccccc3NC3=C2C(=O)CC(c2ccc(Cl)cc2)C3)cc1 (stereo not given)	none
CC(C)=CC1C(C(=O)Nc2ccc(Cl)cn2)C1(C)C (stereo not given)	none
O=C1c2cccc3cc([N+](=O)[O-])cc(c23)C(=O)N1Nc1ccccc1	none
O=C(NC(c1ccccc1)c1ccc2cccnc2c1O)c1ccccc1 (stereo not given)	none
